Measurements: PubChem BioAssay AID951 (NMMLSC, 2007)
About 140 (0.074%) of roughly 190,000 compounds were called active. No stated cut-off is given here; in the data, active means inhibition above about 40%. This excerpt belongs to a sample that is enriched for actives.

What follows are molecules tested against Bcl-2-like protein 10 (Homo sapiens) (UniProt Q9HD36) (assay: inhibitors of Bim-Bcl-B binding, primary screen, biochemical, multiplexed, human Bcl-2 family (AID 951;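 further: 0% = tracer peptide without compound and 100% = reference inhibitor peptide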)). Settings: bead-based flow cytometry, Bim peptide-Bcl-B binding; at 10 µM; hits give high values.
Chain of Bcl-2-like protein 10 (Homo sapiens) (Q9HD36 whole entry, looked up): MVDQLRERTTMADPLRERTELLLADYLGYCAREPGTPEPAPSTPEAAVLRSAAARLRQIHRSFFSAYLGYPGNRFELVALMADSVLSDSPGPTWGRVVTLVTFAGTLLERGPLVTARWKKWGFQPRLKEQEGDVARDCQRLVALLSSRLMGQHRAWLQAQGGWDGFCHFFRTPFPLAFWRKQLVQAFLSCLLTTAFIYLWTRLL

Row | Structure (SMILES) | inhibition
1 | O=C(N/N=C/c1cc2c(cc1Br)OCO2)C1COc2ccccc2O1 (stereo not drawn) | 1% (inactive)
2 | O=C(CN1C(=O)NC2(CCCCCC2)C1=O)NCc1cccs1 | -1% (inactive)
3 | CCC(C(=O)OCC(=O)Nc1c(Cl)cc(Cl)cc1Cl)c1ccccc1 (stereo not drawn) | -7% (inactive)
4 | CS(=O)(=O)c1ccc2nc(NC(=O)c3ccc(Cl)nc3)sc2c1 | -2% (inactive)
5 | COc1ccc(-c2nn(-c3ccccc3)cc2/C=C\C(=O)N2CCOCC2)cc1[N+](=O)[O-] | -1% (inactive)
6 | CC(=O)c1ccccc1NC(=O)CC1(CC(=O)O)CCCCC1 | -1% (inactive)
7 | CCOC(=O)N/N=C/c1cccnc1 | -4% (inactive)
8 | O=C(N/N=C/c1ccco1)c1ccc(NC(=O)C2CC2)cc1 | -4% (inactive)
9 | COc1cccc(C2c3[nH]c4ccccc4c3CCN2Cc2cccc(C)n2)c1 (stereo not drawn) | -3% (inactive)
10 | CN(C)N(C)C(=O)C(O)(c1ccccc1)c1ccccc1 | -2% (inactive)
11 | COC(=O)C1CCN(C(=O)c2cc(=O)[nH]c3ccccc23)CC1 | -1% (inactive)
12 | CCO[C@H]1OC(C(=O)N2CCN(Cc3ccccc3)CC2)=C[C@@H](c2cn(C(C)=O)c3ccccc23)[C@@H]1CCCO | -3% (inactive)
13 | COc1ccc(C(CC(=O)Nc2ccc(C)cc2)NC(=O)C(F)(F)F)cc1 (stereo not drawn) | -9% (inactive)
14 | CSCc1cc(N(C)C)nc(SCc2ccc(Cl)cc2Cl)n1 | 69% (active)
15 | N#CCSc1nn(-c2ccc(F)cc2)c(=S)s1 | -7% (inactive)
16 | CC(O)C(NS(=O)(=O)c1ccc(Cl)cc1)C(=O)OCc1cc([N+](=O)[O-])cc2c1OCOC2 (stereo not drawn) | 0% (inactive)
17 | NS(=O)(=O)c1ccc(NC(=S)Nc2ccc(Br)c(Cl)c2)cc1 | -9% (inactive)
18 | CC(=O)c1c(N2CCN(c3ccc(F)cc3)CC2)nc(=S)n(-c2ccccc2)c1C | -11% (inactive)
19 | COc1ccc(N(C(=O)c2ccc(C)cc2)S(=O)(=O)c2cccs2)cc1 | -6% (inactive)
20 | CC(=O)NS(=O)(=O)c1ccc(NC(=O)C2C3C=CC(C3)C2C(=O)O)cc1 (stereo not drawn) | -5% (inactive)
21 | O=C(Nc1ccc2c(c1)CCC2)c1ccc(Br)s1 | 0% (inactive)

Row | Structure (SMILES) | inhibition
22 | C=CCc1ccccc1OCC(=O)N/N=C/c1ccccc1OCC | -9% (inactive)
23 | O=C(CSc1nncn1-c1cccnc1)N1CCOCC1 | -6% (inactive)
24 | COc1ccc(-n2cc(CNC3CCOCC3)c(-c3cccc(F)c3)n2)cc1 | -5% (inactive)
25 | N/C(=N/O)c1cccn1Cc1ccccc1[N+](=O)[O-] | -4% (inactive)
26 | O=C(NC(=S)NC1CCSC1=O)c1ccccc1F (stereo not drawn) | -3% (inactive)
27 | Cc1ccccc1-n1nc(SCC(=O)O)sc1=S | 43% (active)
28 | CCOc1ccccc1/C=N/NC(=O)CNC(=O)COc1ccccc1 | 74% (active)
29 | O=c1c(-c2ccccc2)cnc2n1CCS2 | -2% (inactive)
30 | CC(NC(=O)COC(=O)c1ccc2c(c1)OCO2)c1ccccc1 (stereo not drawn) | 0% (inactive)
31 | CCN(CC)P(=O)(Nc1ccc(SC(F)F)cc1)c1ccc(N(C)C)cc1NC(=O)c1ccco1 (stereo not drawn) | 1% (inactive)
32 | Cn1c(SCC(=O)NC2CCCCC2)nnc1-c1ccc(N)cc1 | -4% (inactive)
33 | O=C(O)c1ccc(NS(=O)(=O)c2ccc3c(c2)C(=O)c2cc(S(=O)(=O)Nc4ccc(C(=O)O)cc4)ccc2-3)cc1 | -6% (inactive)
34 | Cc1ccc(COc2ccc(C(=O)NN)cc2)cc1 | -3% (inactive)
35 | CC(OC(=O)CNS(=O)(=O)/C=C/c1ccccc1)C(=O)Nc1ccc(S(=O)(=O)N2CCCC2)cc1 (stereo not drawn) | -8% (inactive)
36 | CC(C)C(=O)NCc1cc(-c2ccc(Cl)cc2)no1 | 5% (inactive)
37 | CC(C)(C)c1ccc(/C=C2\SC(=O)N=C2N)cc1 | -3% (inactive)
38 | NC(=O)C[n+]1cccc(C(N)=O)c1 | -1% (inactive)
39 | Cc1ccc(C2=NN(C(=O)CSc3nc(N)cc(N)n3)C(c3ccco3)C2)cc1 (stereo not drawn) | -27% (inactive)
40 | CC(=O)NC(CC(=O)O)c1ccc(F)cc1 (stereo not drawn) | -4% (inactive)
41 | O=C(CCc1ccccc1)Nc1ccc(NC(=O)C2CCCCC2)nc1 | 0% (inactive)
42 | Cc1cc(Cl)ccc1OCc1nc(-c2ccncc2)no1 | -5% (inactive)

Row | Structure (SMILES) | inhibition
43 | OCCC1CN(Cc2cccn2-c2nccs2)CCN1CCc1ccccc1 (stereo not drawn) | -1% (inactive)
44 | Cc1c(Br)c([N+](=O)[O-])nn1CC(=O)Nc1sc2c(c1C(=O)OC(C)C)CCC(C)C2 (stereo not drawn) | 2% (inactive)
45 | Cc1ccc(S(=O)(=O)NNC(=O)Nc2cccc3ccccc23)cc1 | 0% (inactive)
46 | O=C(CSC1CC(=O)N(CCc2ccccc2)C1=O)Nc1ccc(Cl)cc1 (stereo not drawn) | -5% (inactive)
47 | CC1CCc2sc(C(=O)N/N=C/C3CCCCC3)cc2C1 (stereo not drawn) | -6% (inactive)
48 | CCOCC(=O)Nc1ncc(S(=O)(=O)c2ccc([N+](=O)[O-])cc2)s1 | 3% (inactive)
49 | O=C(CNC(c1ccccc1)c1ccccc1)Nc1ccc(F)cc1 | -8% (inactive)
50 | OCC1(CCOc2ccccc2)CCN(Cc2cn[nH]c2-c2ccccc2)CC1 | -2% (inactive)
51 | NC(=O)Cn1nc([N+](=O)[O-])nc1Oc1ccc(Br)cc1 | -1% (inactive)
52 | S=c1nc(C23CC4CC(CC(C4)C2)C3)nc2sccn12 | 2% (inactive)
53 | Cc1cccc(NC(=S)N(CCN(C)C)C(C)c2ccco2)c1 (stereo not drawn) | 0% (inactive)
54 | Cc1c(CN2CCCCC2)c(O)n(CCO)c(=O)c1C#N | -3% (inactive)
55 | CC(C)NC(=O)/C(C#N)=C\c1ccc(N(C)C)c(Br)c1 | -2% (inactive)
56 | CCn1cc(C(=O)NCCCN2CCCCCC2)c(=O)c2cc(S(=O)(=O)N3CCc4ccccc4C3)ccc21 | -12% (inactive)
57 | Cc1ccccc1C(=O)OC1OC(=O)C(Cl)=C1Nc1ccccc1 (stereo not drawn) | -2% (inactive)
58 | CSCCC(NC(=O)COc1ccccc1)C(=O)Nc1ccc(C)cc1 (stereo not drawn) | -6% (inactive)
59 | O=C(CSc1nn(-c2ccc(F)cc2)c(=S)s1)NC1CCS(=O)(=O)C1 (stereo not drawn) | -1% (inactive)
60 | Cc1ccc(S(=O)(=O)N2CCOCC2)cc1C(=O)OC1CCCCC1=O (stereo not drawn) | -7% (inactive)
61 | O=C(NCC1CCCO1)C1CCN(C2CCN(C(=O)C3CCCCC3)CC2)CC1 (stereo not drawn) | 0% (inactive)
62 | N=C1C(c2nc3ccccc3[nH]2)=C(O)CN1NC(=O)c1c[nH]c2ccccc12 | -2% (inactive)
63 | COCCN(Cc1nc(-c2ccc(C(F)(F)F)cc2)no1)C(C)C | -5% (inactive)
